# Calls of active or inactive are those of the source. Unless noted, the rule behind the calls is not given here.
# Assay: inhibition of PAO1 biofilm formation – strain PAO1, LB-PBS medium, absorbance 600 nm, primary screen (AID 1176)
# Settings: P. aeruginosa PAO1 growth/biofilm, A600, 12 h; higher = more signal
# Note: test concentration not given here.
row,Compound,z-score
1,CN(C)CCCCCCNC(=O)[C@H]1C[C@H]2C(=O)N3CCC[C@H]3C(=O)N2[C@H]1c1ccc(O)cc1,1.44 (inactive)
2,O=C(CS)NCCCCCCNC(=O)[C@@H]1C[C@@H]2C(=O)NCC(=O)N2[C@@H]1c1cccc(OCCO)c1,0.351 (inactive)
3,COC(=O)[C@@]1(Cc2ccc(F)cc2)[C@H]2c3cc(C(=O)N(C)C)n(Cc4ccccc4)c3C[C@H]2CN1C(=O)c1ccccc1,0.976 (inactive)
4,C=CCNC(=O)[C@H]1[C@@H]2C(=O)O[C@@H](c3ccccc3)[C@@H](c3ccccc3)N2[C@@H](c2ccccc2OCCO)[C@]12C(=O)Nc1ccc(C#CCC(C(=O)OC)C(=O)OC)cc12,2.07 (inactive)
5,COCCOC(=O)N1C(=O)[C@@]2(c3cc(C#CCNC(N)=O)ccc31)[C@H](C(=O)Nc1nc3ccccc3s1)[C@H]1C(=O)O[C@H](c3ccccc3)[C@H](c3ccccc3)N1[C@@H]2c1ccc(OCCO)cc1,2.41 (inactive)
6,C=CCOC(=O)[C@H]1[C@@H]2C(=O)O[C@@H](c3ccccc3)[C@@H](c3ccccc3)N2[C@@H](c2ccc(OCCOC(=O)[C@H]3C[C@H]4C(=O)N[C@@H](CCCC[N+](C)(C)C)C(=O)N4[C@H]3c3ccc(O)cc3)cc2)[C@]12C(=O)Nc1ccc(I)cc12,-0.379 (inactive)
7,C=CCOC(=O)[C@H]1[C@@H]2C(=O)O[C@@H](c3ccccc3)[C@@H](c3ccccc3)N2[C@@H](c2ccc(OCCOC(=O)[C@H]3C[C@H]4C(=O)N[C@@H](CCCCN(C)C)C(=O)N4[C@H]3c3ccc(O)cc3)cc2)[C@]12C(=O)Nc1ccc(I)cc12,0.739 (inactive)
8,C=CCN1C(=O)[C@@]2(CC=C)N=C(c3ccc(OCCCO)cc3)O[C@H]2c2ccccc21,2.21 (inactive)

# Assay: growth modulation of vineyard yeast isolate – strain RM11-1a, OD600, basal, 24 h, primary screen (AID 1177);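 note: cultures grown under basal conditions with no added stressor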
# Settings: S. cerevisiae RM11-1a growth, OD600, 24 h; higher = more signal, called active from +8 up or from −8 down
row,Compound,z-score
1,COC(=O)[C@@]1(Cc2ccc(F)cc2)[C@H]2c3cc(C(=O)N4CCCC4)n(Cc4ccc(S(C)(=O)=O)cc4)c3C[C@H]2CN1C(=O)c1ccccc1,0.458 (inactive)
2,CO[C@H]1O[C@H](CO)[C@@H](OC(=O)Nc2ccc(C(F)(F)F)cc2)[C@H](OC(=O)Nc2ccc3c(c2)OCO3)[C@@H]1OC(=O)Nc1ccc2c(c1)OCO2,3.25 (inactive)
3,O=C1O[C@@H](c2ccccc2)[C@@H](c2ccccc2)N2[C@@H](c3ccccc3OCCO)[C@]3(C(=O)Nc4ccccc43)[C@@H](C(=O)Nc3nc4ccccc4s3)[C@H]12,1.11 (inactive)
4,Cc1ccc(S[C@]2(C(=O)NCCCN(C)C)CC(=O)N(Cc3cc(C(F)(F)F)cc(C(F)(F)F)c3)[C@@H]2c2ccc(CO)cc2I)cc1,-0.514 (inactive)
5,O=C1c2ccccc2[C@](Cc2ccccc2I)(C(=O)NCC(F)(F)F)[C@H](c2ccc(CO)cc2)N1Cc1ccccc1Cl,-0.838 (inactive)
6,O=C(NCCN1CCOCC1)[C@@H]1c2ccccc2C(=O)N(C2CCCCC2)[C@H]1c1ccc(CO)cc1,0.0492 (inactive)
7,CC#CC(=O)Oc1ccccc1C=CC(=O)OCC,-1.34 (inactive)
8,COC(=O)[C@@]1(CCS(=O)(=O)c2ccccc2)N=C(c2ccc(OCCCO)cc2)O[C@H]1c1ccccc1CN=[N+]=[N-],0.642 (inactive)
9,C=CC1(C(=O)OC)CC=C(C(=O)OC)CC1 (stereo not drawn),-0.834 (inactive)
10,CC(C)C(CO)N1C(=O)[C@@H]2C3C(=O)OCCC/C=C\[C@H]3OC23C=CCN(CCN2CCOCC2)C(=O)[C@@H]13 (stereo partly drawn),-0.0505 (inactive)
11,COc1cc(C(O)C2C=CC3C(=O)NC(=O)C3N2Nc2ccccn2)cc(OC)c1OC (stereo not drawn),0.228 (inactive)
12,COC(=O)[C@@]1(Cc2ccccc2)[C@H]2c3cc(C(=O)N4CCCC4)n(Cc4ccc(S(C)(=O)=O)cc4)c3C[C@H]2CN1C(=O)c1ccccc1,-0.33 (inactive)
13,C=C[C@@H](COC(=O)OC(C)(C)C)N(Cc1ccc(OC)cc1)S(=O)(=O)c1ccc(Br)cc1,0.378 (inactive)
14,COC(=O)[C@H](Cc1ccccc1)N[C@@H](/C=C/C1CC1)[C@H](O)Cc1ccccc1,0.584 (inactive)
15,O=C1c2ccccc2[C@](Cc2ccccc2I)(C(=O)NCCN2CCOCC2)[C@H](c2ccc(CO)cc2)N1C1CCCCC1,0.358 (inactive)
16,CCOC(=O)[C@H]1C/C=C/C[C@H](C(=O)OCC)C(=O)O[C@H]2[C@@H](OC)O[C@H](CO)[C@@H](OC(=O)c3c(OC)cccc3OC)[C@@H]2OC1=O,0.996 (inactive)
17,CCOC(=O)C[C@H]1[C@H](OC(=O)c2ccc(C(=O)c3ccccc3)cc2)[C@@H](NC(=O)c2ccc3ccccc3c2)c2cc(OCCCO)ccc2N1C(=O)Cc1ccc(OC)cc1,0.4 (inactive)
18,CCC(CC)C(O)C1C=CC2C(=O)NC(=O)C2N1Nc1ccccn1 (stereo not drawn),0.469 (inactive)

row,Compound,z-score
1,COc1ccc([Si](C)(C)[C@H]2[C@H](CC(=O)N3Cc4ccccc4C[C@H]3CO)O[C@@]3(C(=O)N(Cc4cccc(N5CCC5=O)c4)c4ccccc43)[C@@H]2C)cc1,2.58 (inactive)
2,OCCCC1=CC(c2cccs2)N(Cc2cc3c(cc2Br)OCO3)CC1 (stereo not drawn),-0.174 (inactive)
3,CCCCCCc1nc(-c2ccc(OC)nc2)cc2c1[Si](C(C)C)(C(C)C)O[C@H]2c1ccccc1,0.056 (inactive)
4,COc1ccc([Si](C)(C)[C@H]2[C@H](CCO)O[C@@]3(C(=O)N(Cc4ccc(N(C=O)c5ccccc5)cc4)c4ccccc43)[C@@H]2C)cc1,4.71 (inactive)
5,O=C(NCCO)C1=C[C@H](Oc2ccccc2I)[C@@H](O)[C@H](N(Cc2ccco2)C(=O)Cc2ccccc2)C1,0.552 (inactive)
6,C=C[C@H](C)[C@@H](OC(=O)Nc1ccc(OC)cc1)c1ccc(O)c2ccccc12,-21.8 (active)
7,C=C(COC)/C(=C/C[C@H](OC(C)=O)c1ccc(CO)o1)c1cc(C(=O)OC)ccc1OC,-0.253 (inactive)
8,COC(=O)[C@@]1(Cc2ccccc2)[C@H]2c3cc(C(=O)N(C)C)n(Cc4ccsc4Br)c3C[C@H]2CN1C(=O)c1ccccc1,1.24 (inactive)
9,COc1ccc([Si](C)(C)[C@@H]2[C@@H](CCO)O[C@]3(C(=O)N(Cc4ccc(N(C=O)c5ccccc5)cc4)c4ccccc43)[C@H]2C)cc1,4.89 (inactive)
10,CN(C)CCCCCCNC(=O)[C@H]1C[C@H]2C(=O)N3CCC[C@H]3C(=O)N2[C@H]1c1ccc(O)cc1,-0.327 (inactive)
11,O=C(CS)NCCCCCCNC(=O)[C@@H]1C[C@@H]2C(=O)NCC(=O)N2[C@@H]1c1cccc(OCCO)c1,0.752 (inactive)
12,COC(=O)[C@@]1(Cc2ccc(F)cc2)[C@H]2c3cc(C(=O)N(C)C)n(Cc4ccccc4)c3C[C@H]2CN1C(=O)c1ccccc1,1.61 (inactive)
13,C=CCNC(=O)[C@H]1[C@@H]2C(=O)O[C@@H](c3ccccc3)[C@@H](c3ccccc3)N2[C@@H](c2ccccc2OCCO)[C@]12C(=O)Nc1ccc(C#CCC(C(=O)OC)C(=O)OC)cc12,3.57 (inactive)
14,COCCOC(=O)N1C(=O)[C@@]2(c3cc(C#CCNC(N)=O)ccc31)[C@H](C(=O)Nc1nc3ccccc3s1)[C@H]1C(=O)O[C@H](c3ccccc3)[C@H](c3ccccc3)N1[C@@H]2c1ccc(OCCO)cc1,1.41 (inactive)
15,C=CCOC(=O)[C@H]1[C@@H]2C(=O)O[C@@H](c3ccccc3)[C@@H](c3ccccc3)N2[C@@H](c2ccc(OCCOC(=O)[C@H]3C[C@H]4C(=O)N[C@@H](CCCC[N+](C)(C)C)C(=O)N4[C@H]3c3ccc(O)cc3)cc2)[C@]12C(=O)Nc1ccc(I)cc12,0.0102 (inactive)
16,C=CCOC(=O)[C@H]1[C@@H]2C(=O)O[C@@H](c3ccccc3)[C@@H](c3ccccc3)N2[C@@H](c2ccc(OCCOC(=O)[C@H]3C[C@H]4C(=O)N[C@@H](CCCCN(C)C)C(=O)N4[C@H]3c3ccc(O)cc3)cc2)[C@]12C(=O)Nc1ccc(I)cc12,-0.0228 (inactive)
17,C=CCN1C(=O)[C@@]2(CC=C)N=C(c3ccc(OCCCO)cc3)O[C@H]2c2ccccc21,0.113 (inactive)
